According to PubChem BioAssay (NCI):
Where “and” joins values, the source holds several entries; their conditions need not be identical. Equal values may be shown once. About 83,000 compounds went through this panel and 20% of them were active in at least one assay; those are over-represented in the sample as a whole.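 Assay: single dose, 48 h. Readout: percent growth (0 = no net growth; negative = cell death). Active: <10.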 Calls of active or inactive are those of the source.

Each compound was assayed on MDA-MB-468 breast (assay: NCI-60 one-dose screen, 48 h (100 = growth as untreated, 0 = no growth, -100 = all killed)). Settings: 10 µM unless noted.

Row | SMILES | growth
1 | C=CCC(O)C=C (stereo not given) | 102% (inactive)
2 | N#C/C(=C\c1ccc(-c2cc(C(F)(F)F)ccc2Cl)o1)c1nc(-c2ccco2)cs1 | -3.16% (active)
3 | CCN(CC)CCCC(C)Nc1cnc(C(=O)Nc2cccc3ccc(OC)nc23)cn1 (stereo not given) | 79.1% (inactive)
4 | CN1CNC(=O)NC1 | 102% (inactive) and 96.9% (inactive)
5 | COCCOC1=C(Cl)C(=O)c2ccccc2C1=O | -5.01% (active)
6 | Cc1cc(N2CCCCC2)nc(N(CCCNc2ccnc3cc(Cl)ccc23)Cc2ccco2)n1 | 6.73% (active)
7 | Cc1ccc([C@H]2c3[nH]c4ccccc4c3C[C@H]3C(=O)N(CCCCCCC(=O)NO)CC(=O)N23)s1 | 37.3% (inactive)
8 | c1ccc(Sc2ncccn2)nc1 | 97% (inactive)
9 | COc1cc(NC(=O)c2cc(OC)c3ccn(C)c3c2)cc2c1C[C@]1(C)CC[C@@H](O)C(C)(C)[C@H]1O2 | 69.6% (inactive)
10 | Cc1ccc(NS(=O)(=O)c2ccc3c(c2)C2OCCC2C(c2ccc(C(=O)C(C)C)cc2)N3)cc1C (stereo not given) | -4.81% (active)
11 | O=c1[nH]c(CCl)nc2c1cnn2-c1ccccc1 | 96.6% (inactive)
12 | COc1cc(C2CC(c3ccc(Nc4ccnc5cc(Cl)ccc45)cc3)=NN2c2ccc(Cl)cc2)cc(OC)c1OC (stereo not given) | 41.9% (inactive)
13 | CNC(=O)c1c(NC(=O)c2ccccc2C(F)(F)F)sc2c1CCC(=O)C2 | 25.1% (inactive)
14 | CCN(CC)CCCC(C)Nc1c2c(nc3ccc(OC)cc13)CCCC2 (stereo not given) | 98.8% (inactive)
15 | O=C(NCc1ccc(Cn2c(=O)sn(-c3ccccc3)c2=O)cc1)OCc1ccc2c(Br)cc(Br)c(O)c2n1 | -67.5% (active)
16 | C#Cc1ccc(-n2c(/C=C/c3ccc4ccccc4n3)nc3ncccc3c2=O)cc1 | -68.1% (active)
17 | CC(C)c1ccc(S(=O)(=O)NC(=O)NC2CCCC2)cc1 | 96.2% (inactive)
18 | COc1cc2cc(NCc3cccc(Cl)c3)nc(C)c2cc1OC | 46.6% (inactive)
19 | CN1CCN(c2ccc(NC(=O)c3cncnc3Nc3ccc(OCc4cccc(F)c4)c(Cl)c3)cc2)CC1 | 71.8% (inactive)
20 | CC(=O)OCC(COC(C)=O)(COC(C)=O)COC(C)=O | 102% (inactive)

Row | SMILES | growth
21 | C/C=C1/CN(CCCCC)CC[C@H]1C(=O)c1cc2ccccc2[nH]1 | 90.7% (inactive)
22 | C=C(C)[C@@H]1CC[C@]2(C(=O)O)CC[C@]3(C)[C@H](CC[C@@H]4[C@@]5(C)CCC(NC(=O)c6cccc(OC(C)=O)c6OC(C)=O)C(C)(C)[C@@H]5CC[C@]43C)[C@@H]12 (stereo not given in full) | -5.31% (active)
23 | COc1nccc2cc3c(=O)n4c(cc5ccccc54)c(=O)n3c12 | 89.4% (inactive)
24 | CCc1nc(C(N)=O)c(Nc2ccc(N3CCC(N4CCN(C)CC4)CC3)c(OC)c2)nc1NC1CCOCC1 | 69.7% (inactive)
25 | O=C(CCc1nnc(CN(c2ccccc2)c2ccccc2)o1)c1nc2ccccc2[nH]1 | 89.1% (inactive)
26 | CC[C@H](C)[C@H](NC(=O)[C@H](CCCCN)NC(=O)[C@H](CCCCN)NC(=O)[C@@H](NC(=O)[C@@H](NC(=O)[C@@H](N)Cc1cnc[nH]1)[C@@H](C)CC)[C@@H](C)CC)C(=O)N[C@@H](CCCNC(=N)N)C(=O)N[C@H](C(=O)N[C@@H](Cc1c[nH]c2ccccc12)C(=O)N[C@@H](Cc1ccc(O)cc1)C(=O)N[C@@H](CCCNC(=N)N)C(=O)N[C@@H](CCCCN)C(=O)N[C@@H](C)C(=O)N[C@@H](Cc1c[nH]c2ccccc12)C(=O)N[C@@H](Cc1cnc[nH]1)C(=O)N[C@H](C(=O)N[C@@H](CC(C)C)C(=O)NCC(=O)N[C@@H](CCCCN)C(=O)N[C@H](C(N)=O)C(C)C)C(C)C)[C@@H](C)O | 59.2% (inactive)
27 | Cc1cc(Nc2nc(SCc3ccc(C(=O)Nc4ccc(F)cc4N)cc3)nn3cccc23)n[nH]1 | 47.7% (inactive)
28 | c1ccc(NCc2ccc3c(c2)OCO3)cc1 | 104% (inactive) and 97.7% (inactive)
29 | CC(=O)N1c2ccccc2NC2=C(C(=O)N(Cc3ccccc3)C2(C)C)C1c1ccco1 (stereo not given) | -1.86% (active)
30 | CC1(C)CC[C@]2(C(=O)O)CC[C@]3(C)C(=CC[C@@H]4[C@@]5(C)CC[C@H](NOCCCN)C(C)(C)[C@@H]5CC[C@]43C)[C@@H]2C1 | -45.6% (active)
31 | O=C1CC2(O)CSc3nc(=O)cc(n32)N1 (stereo not given) | 109% (inactive)
32 | CCNCCNc1cc(-c2ccc(Cl)cc2)c(C#N)c2nc3ccccc3n12 | -45.3% (active)
33 | COc1cc(C(=O)/C=C/c2c(-c3ccc(F)cc3)nc3sc(C)cn23)cc(OC)c1OC | 14.1% (inactive)
34 | CSc1nnc(-c2cc3c([nH]c4ccccc43)c(-c3cccc(O)c3)n2)n1-c1ccccc1 | 33.4% (inactive)
35 | O=C1CCc2c(sc3[nH]c(=S)n(-c4cc(C(F)(F)F)cc(C(F)(F)F)c4)c(=O)c23)C1 | -14.2% (active)
36 | CN1C(=O)N(c2ccccc2)C2N=C(N/N=C/c3ccccc3)SC21 (stereo not given) | -11.5% (active)
37 | C/C=C/C1OCC(CC)C(CCC)O1 (stereo not given) | 122% (inactive)
38 | CC(C)[C@@]12C[C@@H](OC(=O)C3CO3)[C@@](C)(O1)[C@@H]1CC[C@@H](C)[C@H]1[C@@H]2OC(=O)/C=C/c1ccccc1 (stereo not given in full) | 95.4% (inactive)
39 | C/C(Cc1ccc(Cl)cc1)=C(/c1ccc(Cl)cc1)c1ccc(OCCN2CCCC2)cc1 | 66.1% (inactive)
40 | Clc1cccc(Cl)c1C(Nc1nc2ccccc2s1)Nc1nc2ccccc2s1 | 72.3% (inactive)
